Hit rate of the full screen: of about 2,400 compounds, about 360 (15%) were called active.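 Rule for the calls: active = viability falls under 70% at one or more tested concentrations, taken as toxicity; inactive = viability stays over 70% at every dose.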 Not all results are given here. Entries with a potency or affinity are not part of this list.

The assay in a line: HeLa cell cytotoxicity, dose response, cytotoxicity control for MgcRacGAP inhibitor project (AID 624300). Conditions: CellTiter-Glo luminescence, 24 h; series mostly up to 100 µM.
In the case of `CC(C(=O)NC(=O)NC1CCCCC1)N1CCN(c2ccc(O)cc2)CC1` (stereo unspecified), the outcome was inactive. Consider `COc1ccc(N[C@@H]2CCN3C(=O)c4ccccc4[C@@H]3C[C@H]2O)cc1`, for which the result was inactive. In the case of `N#CC1=C(S)N(c2ccccc2)C(c2ccc(-c3cccc(Cl)c3)o2)NC1=O` (stereo unspecified), the compound was classed as inactive.

Take `COc1ccccc1N1CCN(CCCOc2ccc(F)cc2)CC1`: the compound was called inactive.

For the compound `Cc1cccc(-c2n[nH]c(=S)n2/N=C/c2ccco2)c1`, the compound was classed as inactive. With `COc1cc(CNc2ccc(N3CCOCC3)cc2)cc(Br)c1OC` the entry was “inactive”. Take `COc1ccc(CNc2ccc(N3CCN(C(C)=O)CC3)cc2)cc1OC`: the outcome was inactive. The same measure for `CCOc1cc(CNc2ccc3c(c2)OCCO3)cc(Br)c1OCC(N)=O`: “inactive”; for `CCOc1cc(CNc2ccc(N3CCOCC3)cc2)cc(Br)c1OCC`: “inactive”. For `O=C(Cn1cnc([N+](=O)[O-])n1)N/N=C/c1ccc(O)cc1O`, the result was inactive.

Regarding `O=S(=O)(c1ccccc1)N1N=C(c2ccc(O)cc2)CC1c1ccco1` (stereo unspecified), the result was inactive. Regarding `CN(C)c1ccc(NC(=O)c2ccc3nsnc3c2)cc1`, the result was inactive.

Turning to `O=C(c1ccccc1)N1CCN(C2CCCCC2)CC1`, the call was inactive.

Turning to `COc1ccc(/C=N/n2c(-c3n[nH]c4c3CCC4)n[nH]c2=S)c(OC)c1OC`, the call was inactive. Turning to `Nc1n[nH]c(N)c1N=Nc1ccc2c(c1)OCO2`, the compound was classed as inactive. The same measure for `O=C(CSc1ccc2ccccc2c1)N1CCN(c2ccc(O)cc2)CC1`: “inactive”; for `Oc1ccc(NC(=S)N=Nc2c(O)[nH]c3ccccc23)cc1`: “inactive”. The same measure for `Oc1ccc(NC(=S)Nc2ccc(F)cc2)cc1`: “inactive”; for `Oc1ccc(N2CCN(Cc3cc4c(cc3Br)OCCO4)CC2)cc1`: “inactive”. In the case of `CC1CCN(CC(=O)Nc2ccc(S(=O)(=O)NC3CC3)cc2)CC1`, the compound was called inactive. Take `Cc1ccc(NC(=O)NC(=O)CN2CCN(c3ccc(O)cc3)CC2)c(C)c1`: the compound was called inactive. With `CN(c1ccc(O)cc1)c1nc(-c2cccs2)cs1` the entry was “inactive”. Consider `COc1ccc(CNC(=O)CN(C)Cc2ccc(C(C)(C)C)cc2)cc1`, for which the outcome was inactive. On to `CN1CCN(C=NC2=NN(c3cccc(C(F)(F)F)c3)CC2)CC1`, for which the call was inactive. The same measure for `CCOC(=O)c1[nH]c(=S)n(Cc2ccccc2)c1C(=O)OCC`: “inactive”; for `CN(C)c1ccc(NC(=O)COC(=O)c2ccc3c(c2)OCO3)cc1`: “inactive”.

As for `COC(=O)C1CCN(C(=O)COC(=O)/C=C/c2ccc(O)c(OC)c2)CC1`, the result was inactive. Turning to `CSc1nc(/C=C2\C=Nc3ccccc32)c(O)n1C`, the compound was classed as inactive.

For `CCOC(=O)C1CCCN(C(=S)Nc2ccc(Nc3ccccc3)cc2)C1` (stereo unspecified), the outcome was inactive. In the case of `COc1ccc(-n2cnc(=S)[nH]c2=S)cc1`, the call was inactive. With `CN(C)c1ccc(-n2cccc2/C=C/[N+](=O)[O-])cc1` the entry was “inactive”.

For the origin of these results see PubChem BioAssay AID624300 (Southern Research Specialized Biocontainment Screening …, 2012).
